Screening results: PubChem, Buhrlage Lab, Dana-Farber Cancer Institute and Novartis Institutes for BioMedical Research (Cambridge, Mass)
An excerpt weighted towards active compounds, which were near 4.9% of everything screened.
USP10 inh: inhibitors of human USP10 deubiquitinase. purified USP10, Ub-rhodamine fluorescence, 60 min. 1.1% of 47,000 active. Ubiquitin carboxyl-terminal hydrolase 10 (Homo sapiens), Q14694. inhibition, % at 20 µM
Target sequence (Q14694 whole entry, looked up): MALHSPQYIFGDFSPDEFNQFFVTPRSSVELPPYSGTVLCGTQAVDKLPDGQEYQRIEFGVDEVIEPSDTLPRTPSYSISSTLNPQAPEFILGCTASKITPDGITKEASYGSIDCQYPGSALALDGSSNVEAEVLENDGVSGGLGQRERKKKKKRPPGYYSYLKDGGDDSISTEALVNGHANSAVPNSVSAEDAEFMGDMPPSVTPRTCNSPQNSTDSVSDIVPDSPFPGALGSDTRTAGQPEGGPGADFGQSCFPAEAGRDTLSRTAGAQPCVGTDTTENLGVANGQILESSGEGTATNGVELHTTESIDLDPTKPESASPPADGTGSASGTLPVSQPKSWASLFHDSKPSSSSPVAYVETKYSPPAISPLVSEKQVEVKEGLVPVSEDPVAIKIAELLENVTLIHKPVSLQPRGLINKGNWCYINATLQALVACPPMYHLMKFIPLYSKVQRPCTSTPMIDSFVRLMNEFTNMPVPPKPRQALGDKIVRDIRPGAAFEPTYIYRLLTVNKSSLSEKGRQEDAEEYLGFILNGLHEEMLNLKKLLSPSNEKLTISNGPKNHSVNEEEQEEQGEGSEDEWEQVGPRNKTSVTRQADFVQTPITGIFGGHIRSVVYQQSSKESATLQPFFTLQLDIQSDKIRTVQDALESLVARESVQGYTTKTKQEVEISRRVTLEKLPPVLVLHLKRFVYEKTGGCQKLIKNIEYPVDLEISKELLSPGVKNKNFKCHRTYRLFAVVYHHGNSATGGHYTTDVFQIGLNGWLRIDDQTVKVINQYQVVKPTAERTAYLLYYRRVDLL
USP8 inh: inhibitors of human USP8 deubiquitinase. 4.2% of 47,000 active. AID 1645853, 2021. purified USP8, Ub-rhodamine cleavage fluorescence, 30 min. inhibition, % at 20 µM. Ubiquitin carboxyl-terminal hydrolase 8 (Homo sapiens), P40818
OTUD3 inh: inhibitors of human OTUD3 deubiquitinase; OTU domain-containing protein 3 (Homo sapiens), Q5T2D3; purified OTUD3, Ub-rhodamine fluorescence, 2 h; inhibition, % at 25 µM; 0.7% of 47,000 active
UCHL1 block: inhibitors of human UCHL1 deubiquitinase. purified UCHL1, Ub-rhodamine cleavage fluorescence. AID 1645859, 2021. Ubiquitin carboxyl-terminal hydrolase isozyme L1 (Homo sapiens), P09936. inhibition, % at 20 µM. 0.2% of 47,000 active
USP7 block: inhibitors of human USP7 deubiquitinase. purified USP7, Ub-rhodamine cleavage fluorescence. inhibition, % at 20 µM. 0.3% of 47,000 active. AID 1645854, 2021
Numbers without * were called inactive. Cut-off read from the data, not from the text of the source: active = inhibition above about 30%; inactive = the rest.

SMILES | USP10 inh | USP8 inh | OTUD3 inh | UCHL1 block | USP7 block
COc1ccc(NC(=O)CN2CCC3(CCC2=O)NC(=O)c2ccccc2N3)cc1 (stereo unspecified) | -4.0 | 1.8 | -3.1 | -4.1 | -1.0
O=C(NC(Cc1ccccc1)c1nc2ccccc2[nH]1)c1ccc(-n2cnnn2)cc1 (stereo unspecified) | 1.5 | 42.5* | 7.3 | 3.0 | -1.9
CC(=O)N1CC2(CCN(C(=O)C(C)(C)C)CC2)Nc2ccccc21 | 0.8 | 31.7* | -5.7 | -0.3 | 0.1
CCOc1ccccc1C(=O)n1ccn(S(=O)(=O)c2ccc(C)cc2)c1=O | 1.9 | -9.5 | 3.6 | -1.4 | -11.2
COc1ccc(NC(=O)c2ccco2)cc1NC(=O)COc1ccc(Cl)cc1Cl | 1.1 | 42.5* | -1.5 | 5.4 | 12.9
CSc1cccc(NC(=O)C2Cc3ccccc3CN2C(=O)c2ccco2)c1 (stereo unspecified) | -3.8 | 10.9 | 5.0 | 4.2 | -22.8
COc1cc(NC(=O)Cc2cn3ccccc3n2)cc(OC)c1 | -2.9 | -276.7 | -19.3 | -12.9 | -9.6
CCOc1ccc(NC(=O)Cn2c(-c3ccccc3)cc(C(C)=O)c2C)cc1 | 22.5 | 35.6* | 14.9 | -0.3 | 7.8
COc1ccc(NC(=O)Cn2c(=O)n(CCC(=O)N3CC=C(c4ccccc4)CC3)c(=O)c3ccccc32)cc1Cl | 3.0 | 0.0 | -0.8 | 0.3 | 1.7
O=C(O)C1C(C(=O)Nc2ccccc2)C2(c3ccccc3)C(=O)C1(c1ccccc1)C(c1ccccc1)=C2c1ccccc1 (stereo unspecified) | 69.4* | 51.0* | 64.2* | 7.5 | 65.7*
O=C(C1CCC1)N1CCCC1c1ccnc(Nc2cnccn2)n1 (stereo unspecified) | -7.1 | 44.5* | -0.6 | 1.2 | 0.6
CCOC(=O)c1ccc(NC(=O)Cc2sc(Nc3ccc(O)cc3)nc2O)cc1 | 3.5 | 0.5 | -2.2 | 3.5 | -0.7
O=C(Nc1ccc(F)cc1F)C1CC(=O)N(Cc2ccccc2)C1 (stereo unspecified) | 1.7 | 1.1 | -4.5 | -2.0 | -4.9
Cc1cc(C)cc(OC(C)C(=O)Nc2ccc3nsnc3c2)c1 (stereo unspecified) | 6.2 | 24.2 | 2.5 | 0.7 | -5.4
COc1cc(C(=O)Nc2cc(-c3ccc(F)c(F)c3)no2)cc(OC)c1OC | 0.0 | 43.4* | -12.5 | -1.7 | 0.0
Cc1cc(C2CC(=O)Nc3c2c(C)nn3-c2nc3ccccc3[nH]2)c(C)s1 (stereo unspecified) | 3.1 | 30.4* | -10.8 | -0.7 | 1.0
O=C(Cn1c(=O)n(Cc2ccco2)c(=O)c2ccc(C(=O)NC3CCCC3)cc21)NCc1ccco1 | 19.6 | 45.0* | 14.7 | 6.0 | -1.8
Cc1ccc(Nc2nc(O)c(CC(=O)Nc3cccc(Cl)c3C)s2)cc1C | 30.5* | 63.0* | 18.6 | 2.0 | 12.2
Fc1cccc(-n2cc(-c3noc(-c4cccnc4)n3)nn2)c1 | 3.1 | 51.9* | 6.0 | 4.6 | 3.4
Cc1cc(NC(=O)Cn2c(=O)n(CCC(=O)N3CC=C(c4ccccc4)CC3)c(=O)c3ccccc32)n[nH]1 | 22.9 | 68.4* | 5.4 | 0.8 | 8.4
CCCn1c(-c2ccc(OC)cc2)nc2ccccc21 | 0.4 | 3.6 | -2.4 | 1.6 | -7.7
CC(C)CCNC(=O)c1ccc2c(=O)n(C3CCCC3)c(=O)[nH]c2c1 | 9.3 | 34.4* | 8.3 | 0.0 | 11.7
Cc1nc2ccccc2c2oc(C(=O)Nc3ccc4c(c3)OCCO4)cc12 | -3.2 | 52.2* | 7.9 | 2.1 | 9.8
CN(C)c1ccc(C(CNC(=O)c2cccc(S(=O)(=O)N3CCOCC3)c2)c2c[nH]c3ccccc23)cc1 (stereo unspecified) | -3.2 | -18.6 | -22.9 | -3.7 | 0.3
CC(=O)c1ccc(NC(=O)C2CCN(c3cncnc3N3CCCC3)CC2)cc1 | 0.7 | -3.3 | -8.4 | 1.0 | -12.1
SMILES | USP10 inh | USP8 inh | OTUD3 inh | UCHL1 block | USP7 block
Cc1sc(NC(=O)C2CCCC2)nc1-c1ccc2c(c1)CCN2C(=O)C1CCCCC1 | 5.7 | 11.5 | 5.2 | 4.3 | -0.8
O=C(CC1CCCC1)Nc1cc(F)c2nc(N3CCOCC3)ccc2c1 | -4.2 | 70.7* | 3.1 | -0.1 | -2.4
COc1ccc(NC(=O)c2nnc(C(=O)NCCN3CCCCCC3)s2)cc1 | 9.6 | -5.7 | 33.6* | 6.1 | 3.0
Cc1cccc(C(=O)OCC(=O)NCCc2ccccc2)c1O | 3.7 | 14.7 | 14.7 | 1.7 | 1.6
COc1ccccc1C1CCNc2ccccc2N1 (stereo unspecified) | -2.2 | -10.6 | -9.5 | -5.6 | -7.8
Cc1ccc(NC(=O)CCc2ccc(S(=O)(=O)N3CCOCC3)cc2)c(O)c1 | -1.9 | 46.9* | -10.8 | -2.3 | -1.7
COc1ccccc1CN(CCCn1ccnc1)CC1CCOC1 (stereo unspecified) | 3.9 | 36.5* | 10.2 | -0.9 | 0.8
COc1ccccc1CN1CCC(c2nn(C)c3nccnc23)CC1 | 0.3 | 0.6 | -1.2 | 2.0 | 1.7
